Measured values as given in the supplement of paper PMC4466140.

How the values were obtained:
Assay in all cases: SPOT peptide array binding signal intensity (averaged, normalized) (arbitrary units (background-subtracted, floor 0; scale differs between SH3 domains)); higher = stronger binding of the SH3 domain to the peptide
[1] = target: AgAbp1
How it was run: (§1)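 Binding signal is given in arbitrary units that differ between domains and is the normalized, background-subtracted spot intensity averaged across replicates. Each GST-SH3 fusion from one of four yeast species was made in E. coli BL21(DE3), purified on glutathione Sepharose and incubated at 10 μg/ml overnight at 4°C on cellulose-bound synthetic 15-mer peptides in which cysteines were replaced by serines. Detection used anti-GST antibody, an HRP anti-mouse secondary and luminol, followed by imaging and Genespotter quantification.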

[2] = target: AgBbc1
How it was run: as §1

[3] = target: AgBem1-D1
How it was run: as §1

[4] = target: AgBzz1-D1
How it was run: as §1

[5] = target: AgBzz1-D2
How it was run: as §1

[6] = target: AgCyk3
How it was run: as §1

[7] = target: AgFus1
How it was run: as §1

[8] = target: AgHof1
How it was run: as §1

[9] = target: AgHse1
How it was run: as §1

[10] = target: AgLsb1
How it was run: as §1

[11] = target: AgLsb4
How it was run: as §1

[12] = target: AgMyo5
How it was run: as §1

[13] = target: AgNbp2
How it was run: as §1

[14] = target: AgRvs167
How it was run: as §1

[15] = target: AgSho1
How it was run: as §1

[16] = target: AgSla1-D1-D2
How it was run: as §1

[17] = target: AgSla1-D3
How it was run: as §1

[18] = target: CaAbp1-D1
How it was run: as §1

[19] = target: CaAbp1-D2
How it was run: as §1

[20] = target: CaBbc1
How it was run: as §1

[21] = target: CaBem1-D1
How it was run: as §1

[22] = target: CaBzz1-D1
How it was run: as §1

[23] = target: CaBzz1-D2
How it was run: as §1

[24] = target: CaCyk3
How it was run: as §1

[25] = target: CaFus1
How it was run: as §1

[26] = target: CaHof1
How it was run: as §1

[27] = target: CaHse1
How it was run: as §1

[28] = target: CaLsb1
How it was run: as §1

[29] = target: CaLsb4
How it was run: as §1

[30] = target: CaMyo5
How it was run: as §1

[31] = target: CaNbp2
How it was run: as §1

[32] = target: CaRvs167
How it was run: as §1

[33] = target: CaRvs167-3
How it was run: as §1

[34] = target: CaSho1
How it was run: as §1

[35] = target: CaSla1-D1-D2
How it was run: as §1

[36] = target: CaSla1-D3
How it was run: as §1

[37] = target: ScAbp1
How it was run: as §1

[38] = target: ScBbc1
How it was run: as §1

[39] = target: ScBem1-D1
How it was run: as §1

[40] = target: ScBzz1-D1
How it was run: as §1

[41] = target: ScBzz1-D2
How it was run: as §1

[42] = target: ScCyk3
How it was run: as §1

[43] = target: ScFus1
How it was run: as §1

[44] = target: ScHof1
How it was run: as §1

[45] = target: ScHse1
How it was run: as §1

[46] = target: ScLsb1
How it was run: as §1

[47] = target: ScLsb2
How it was run: as §1

[48] = target: ScLsb3
How it was run: as §1

[49] = target: ScLsb4
How it was run: as §1

[50] = target: ScMyo3
How it was run: as §1

[51] = target: ScMyo5
How it was run: as §1

[52] = target: ScNbp2
How it was run: as §1

[53] = target: ScPex13
How it was run: as §1

[54] = target: ScRvs167
How it was run: as §1

[55] = target: ScSho1
How it was run: as §1

[56] = target: ScSla1-D1-D2
How it was run: as §1

[57] = target: ScSla1-D3
How it was run: as §1

[58] = target: SpAbp1-D1
How it was run: as §1

[59] = target: SpBbc1
How it was run: as §1

[60] = target: SpBzz1-D1
How it was run: as §1

[61] = target: SpBzz1-D2
How it was run: as §1

[62] = target: SpCyk3
How it was run: as §1

[63] = target: SpHof1
How it was run: as §1

[64] = target: SpHof1-2
How it was run: as §1

[65] = target: SpHof1-3
How it was run: as §1

[66] = target: SpHse1
How it was run: as §1

[67] = target: SpLsb1
How it was run: as §1

[68] = target: SpLsb4
How it was run: as §1

[69] = target: SpMyo1
How it was run: as §1

[70] = target: SpNbp2
How it was run: as §1

[71] = target: SpPex13
How it was run: as §1

[72] = target: SpRvs167
How it was run: as §1

[73] = target: SpSla1-D1-D2
How it was run: as §1

[74] = target: SpSla1-D3
How it was run: as §1

KKAPPPVVKPKPRNF
SPOT peptide array binding signal intensity [1]: 4680
SPOT peptide array binding signal intensity [2]: 58
SPOT peptide array binding signal intensity [3]: 44.5
SPOT peptide array binding signal intensity [4]: 316
SPOT peptide array binding signal intensity [5]: 101
SPOT peptide array binding signal intensity [6]: ≤ 0
SPOT peptide array binding signal intensity [7]: 31
SPOT peptide array binding signal intensity [8]: 63.5
SPOT peptide array binding signal intensity [9]: 39
SPOT peptide array binding signal intensity [10]: 1.75
SPOT peptide array binding signal intensity [11]: 12.5
SPOT peptide array binding signal intensity [12]: ≤ 0
SPOT peptide array binding signal intensity [13]: 45
SPOT peptide array binding signal intensity [14]: 6
SPOT peptide array binding signal intensity [15]: 15
SPOT peptide array binding signal intensity [16]: 8
SPOT peptide array binding signal intensity [17]: 32.5
SPOT peptide array binding signal intensity [18]: 3270
SPOT peptide array binding signal intensity [19]: 6180
SPOT peptide array binding signal intensity [20]: 154
SPOT peptide array binding signal intensity [21]: 15.5
SPOT peptide array binding signal intensity [22]: 1220
SPOT peptide array binding signal intensity [23]: 2260
SPOT peptide array binding signal intensity [24]: 5
SPOT peptide array binding signal intensity [25]: 45.5
SPOT peptide array binding signal intensity [26]: 1
SPOT peptide array binding signal intensity [27]: 1.25
SPOT peptide array binding signal intensity [28]: 2.5
SPOT peptide array binding signal intensity [29]: 15.5
SPOT peptide array binding signal intensity [30]: 1.5
SPOT peptide array binding signal intensity [31]: 36.5
SPOT peptide array binding signal intensity [32]: 11
SPOT peptide array binding signal intensity [33]: 8
SPOT peptide array binding signal intensity [34]: 23
SPOT peptide array binding signal intensity [35]: 3160
SPOT peptide array binding signal intensity [36]: 4.75
SPOT peptide array binding signal intensity [37]: 7880
SPOT peptide array binding signal intensity [38]: 3
SPOT peptide array binding signal intensity [39]: 6
SPOT peptide array binding signal intensity [40]: 178
SPOT peptide array binding signal intensity [41]: 60
SPOT peptide array binding signal intensity [42]: 7
SPOT peptide array binding signal intensity [43]: 15
SPOT peptide array binding signal intensity [44]: 3.5
SPOT peptide array binding signal intensity [45]: 61
SPOT peptide array binding signal intensity [46]: 20.5
SPOT peptide array binding signal intensity [47]: 2
SPOT peptide array binding signal intensity [48]: ≤ 0
SPOT peptide array binding signal intensity [49]: 3.5
SPOT peptide array binding signal intensity [50]: ≤ 0
SPOT peptide array binding signal intensity [51]: ≤ 0
SPOT peptide array binding signal intensity [52]: 32
SPOT peptide array binding signal intensity [53]: 0.5
SPOT peptide array binding signal intensity [54]: 5.17
SPOT peptide array binding signal intensity [55]: 37.5
SPOT peptide array binding signal intensity [56]: 3640
SPOT peptide array binding signal intensity [57]: 17
SPOT peptide array binding signal intensity [58]: 2160
SPOT peptide array binding signal intensity [59]: 0.75
SPOT peptide array binding signal intensity [60]: 318
SPOT peptide array binding signal intensity [61]: 0.5
SPOT peptide array binding signal intensity [62]: 1
SPOT peptide array binding signal intensity [63]: 12
SPOT peptide array binding signal intensity [64]: 13.2
SPOT peptide array binding signal intensity [65]: 31
SPOT peptide array binding signal intensity [66]: 117
SPOT peptide array binding signal intensity [67]: 1140
SPOT peptide array binding signal intensity [68]: 27
SPOT peptide array binding signal intensity [69]: 7
SPOT peptide array binding signal intensity [70]: 43
SPOT peptide array binding signal intensity [71]: 3.5
SPOT peptide array binding signal intensity [72]: ≤ 0
SPOT peptide array binding signal intensity [73]: 5.5
SPOT peptide array binding signal intensity [74]: 10.5

IVNKPLPPLPVAGSS
SPOT peptide array binding signal intensity [61]: ≤ 0
SPOT peptide array binding signal intensity [62]: 3
SPOT peptide array binding signal intensity [63]: 2930
SPOT peptide array binding signal intensity [64]: 3490
SPOT peptide array binding signal intensity [65]: 5540
SPOT peptide array binding signal intensity [66]: 15
SPOT peptide array binding signal intensity [67]: 47
SPOT peptide array binding signal intensity [68]: 1.5
SPOT peptide array binding signal intensity [69]: 184
SPOT peptide array binding signal intensity [70]: 11
SPOT peptide array binding signal intensity [71]: 15
SPOT peptide array binding signal intensity [72]: 1580
SPOT peptide array binding signal intensity [73]: 1200
SPOT peptide array binding signal intensity [74]: ≤ 0
